In all, about 5,500 compounds went through this assay and about 2,000 (36%) were called active. About 18% were inconclusive and are not listed. This is one part of the list. Unmarked numbers belong to inactive results. Rule as the data show it: active = normalized growth mostly below about 0.91 (no sharp cut-off); inconclusive = no clear call, values can overlap the other calls; inactive = mostly above about 0.92.
Experiment: chemical genetic growth profiling, strain panel (AID 1159580);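 also: tested at 20 µM; growth read once vehicle control cultures reached saturation at 30 °C; 1 = growth at the plate median or of vehicle wells; lower values mean less growth of the strain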
Conditions: S. cerevisiae deletion strains, growth OD

CN1CCCC(n2nc(Cc3ccc(Cl)cc3)c3ccccc3c2=O)CC1 (stereo not given)
normalized growth (locus YAL021C, strain ccr4, active compounds read low): 1.01 | normalized growth (locus YAL026C, strain drs2, active compounds read low): 1 | normalized growth (locus YAL030W, strain snc1, active compounds read low): 0.999 | normalized growth (locus YBL061C, strain skt5, active compounds read low): 1 | normalized growth (locus YBR009C, strain hhf1, active compounds read low): 0.93 | normalized growth (locus YBR023C, strain chs3, active compounds read low): 1.02 | normalized growth (locus YBR171W, strain sec66, active compounds read low): 0.989 | normalized growth (locus YBR231C, strain swc5, active compounds read low): 0.984 | normalized growth (locus YBR279W, strain paf1, active compounds read low): 1.02 | normalized growth (locus YCL011C, strain gbp2, active compounds read low): 0.989 | normalized growth (locus YCL016C, strain dcc1, active compounds read low): 1.04 | normalized growth (locus YCL061C, strain MRC1, active compounds read low): 0.968 | normalized growth (locus YCL069W, strain vba3, active compounds read low): 0.988 | normalized growth (locus YCR088W, strain abp1, active compounds read low): 0.991 | normalized growth (locus YDL005C, strain med2, active compounds read low): 0.999 | normalized growth (locus YDL040C, strain nat1, active compounds read low): 1 | normalized growth (locus YDR001C, strain nth1, active compounds read low): 1 | normalized growth (locus YDR069C, strain doa4, active compounds read low): 0.996 | normalized growth (locus YDR137W, strain rgp1, active compounds read low): 1.25 [resistant] (active) | normalized growth (locus YDR159W, strain sac3, active compounds read low): 0.912 | normalized growth (locus YDR195W, strain ref2): 0.972 | normalized growth (locus YDR297W, strain sur2, active compounds read low): 0.99 | normalized growth (locus YDR334W, strain swr1, active compounds read low): 0.981 | normalized growth (locus YDR335W, strain msn5, active compounds read low): 1.01 | normalized growth (locus YDR392W, strain spt3, active compounds read low): 0.772 | normalized growth (locus YEL003W, strain gim4, active compounds read low): 0.948 | normalized growth (locus YEL037C, strain rad23, active compounds read low): 0.992 | normalized growth (locus YEL061C, strain CIN8 (second series), active compounds read low): 0.983 | normalized growth (locus YER015W, strain faa2, active compounds read low): 0.966 | normalized growth (locus YER016W, strain bim1, active compounds read low): 1.03 | normalized growth (locus YER111C, strain swi4, active compounds read low): 1.01 | normalized growth (locus YER155C, strain BEM2 (second series), active compounds read low): 0.884 | normalized growth (locus YFR010W, strain ubp6, active compounds read low): 0.941 | normalized growth (locus YGL167C, strain pmr1, active compounds read low): 0.982 | normalized growth (locus YGL173C, strain kem1, active compounds read low): 0.964 | normalized growth (locus YGL227W, strain vid30, active compounds read low): 1 | normalized growth (locus YGL240W, strain doc1, active compounds read low): 0.942 | normalized growth (locus YGL253W, strain hxk2, active compounds read low): 1.02 | normalized growth (locus YHR013C, strain ard1, active compounds read low): 0.994 | normalized growth (locus YHR027C, strain rpn1, active compounds read low): 0.944 | normalized growth (locus YHR030C, strain SLT2, active compounds read low): 1.03 | normalized growth (locus YHR079C, strain IRE1, active compounds read low): 1.02 | normalized growth (locus YHR142W, strain chs7, active compounds read low): 1.02 | normalized growth (locus YJL092W, strain hpr5, active compounds read low): 0.981 | normalized growth (locus YJL095W, strain BCK1 (second series), active compounds read low): 0.996 | normalized growth (locus YJL095W, strain BCK1, active compounds read low): 0.979 | normalized growth (locus YJL115W, strain asf1, active compounds read low): 1.02 | normalized growth (locus YJL129C, strain trk1, active compounds read low): 1.07 | normalized growth (locus YJL154C, strain vps35, active compounds read low): 0.992 | normalized growth (locus YJL164C, strain tpk1, active compounds read low): 0.964 | normalized growth (locus YJL166W, strain qcr8, active compounds read low): 0.96 | normalized growth (locus YJL187C, strain SWE1, active compounds read low): 1.01 | normalized growth (locus YJR066W, strain TOR1, active compounds read low): 0.99 | normalized growth (locus YKL160W, strain elf1, active compounds read low): 1.04 | normalized growth (locus YKR026C, strain gcn3, active compounds read low): 0.995 | normalized growth (locus YKR091W, strain srl3, active compounds read low): 1 | normalized growth (locus YLL001W, strain dnm1, active compounds read low): 0.958 | normalized growth (locus YLL026W, active compounds read low): 1 | normalized growth (locus YLL041C, strain sdh2, active compounds read low): 0.99 | normalized growth (locus YLR027C, strain aat2, active compounds read low): 1.01 | normalized growth (locus YLR113W, strain HOG1, active compounds read low): 0.975 | normalized growth (locus YLR221C, strain rsa3, active compounds read low): 0.954 | normalized growth (locus YLR258W, strain gsy2, active compounds read low): 1.02 | normalized growth (locus YLR262C, strain YPT6 (second series), active compounds read low): 1.06 | normalized growth (locus YLR320W, strain mms22, active compounds read low): 0.905 | normalized growth (locus YLR342W, strain FKS1, active compounds read low): 1 | normalized growth (locus YLR357W, strain rsc2, active compounds read low): 0.949 | normalized growth (locus YLR370C, strain arc18, active compounds read low): 1.02 | normalized growth (locus YLR384C, strain iki3, active compounds read low): 0.996 | normalized growth (locus YML120C, strain ndi1, active compounds read low): 0.95 | normalized growth (locus YMR058W, strain fet3, active compounds read low): 0.961 | normalized growth (locus YMR125W, strain sto1, active compounds read low): 0.983 | normalized growth (locus YMR129W, active compounds read low): 1 | normalized growth (locus YMR205C, strain PFK2, active compounds read low): 0.981 | normalized growth (locus YMR231W, strain pep5, active compounds read low): 1 | normalized growth (locus YNL071W, strain lat1, active compounds read low): 0.993 | normalized growth (locus YNL183C, strain NPR1, active compounds read low): 0.975 | normalized growth (locus YNL209W, strain ssb2, active compounds read low): 0.993 | normalized growth (locus YNL248C, strain rpa49, active compounds read low): 1 | normalized growth (locus YNL322C, strain KRE1 (second series), active compounds read low): 1.01 | normalized growth (locus YNR049C, strain mso1, active compounds read low): 1 | normalized growth (locus YOR001W, strain rrp6, active compounds read low): 0.902 | normalized growth (locus YOR070C, strain gyp1, active compounds read low): 1.01 | normalized growth (locus YOR080W, strain dia2, active compounds read low): 0.98 | normalized growth (locus YOR083W, strain WHI5, active compounds read low): 0.966 | normalized growth (locus YOR106W, strain vam3, active compounds read low): 0.993 | normalized growth (locus YOR231W, strain MKK1, active compounds read low): 0.993 | normalized growth (locus YOR265W, strain rbl2, active compounds read low): 0.998 | normalized growth (locus YOR270C, strain vph1, active compounds read low): 0.93 | normalized growth (locus YOR290C, strain snf2, active compounds read low): 1.01 | normalized growth (locus YPL051W, strain arl3, active compounds read low): 1.05 | normalized growth (locus YPL078C, strain atp4, active compounds read low): 1.01 | normalized growth (locus YPL106C, strain sse1, active compounds read low): 1.08 | normalized growth (locus YPL240C, strain hsp82, active compounds read low): 1 | normalized growth (locus YPL256C, strain CLN2, active compounds read low): 1.01
